# Most compounds without a hit are left out; they make up all but 27% or so of the library.
# CYP2C9 act: increases human cytochrome P450 2C9 activity. 1.4% of 96,000 active. activation factor at 5 µM. AID 1024. recombinant CYP2C9, luciferin-H conversion, luminescence; stronger effect = higher value; factor 1 = untreated enzyme, 0 = blocked. P11712;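 active = activation factor of 2 or more for CYP2C9 at a 5 µM dose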;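 note: 0 = sulfaphenazole-blocked wells and 1 = vehicle-only wells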
# Target sequence (P11712 whole entry, looked up): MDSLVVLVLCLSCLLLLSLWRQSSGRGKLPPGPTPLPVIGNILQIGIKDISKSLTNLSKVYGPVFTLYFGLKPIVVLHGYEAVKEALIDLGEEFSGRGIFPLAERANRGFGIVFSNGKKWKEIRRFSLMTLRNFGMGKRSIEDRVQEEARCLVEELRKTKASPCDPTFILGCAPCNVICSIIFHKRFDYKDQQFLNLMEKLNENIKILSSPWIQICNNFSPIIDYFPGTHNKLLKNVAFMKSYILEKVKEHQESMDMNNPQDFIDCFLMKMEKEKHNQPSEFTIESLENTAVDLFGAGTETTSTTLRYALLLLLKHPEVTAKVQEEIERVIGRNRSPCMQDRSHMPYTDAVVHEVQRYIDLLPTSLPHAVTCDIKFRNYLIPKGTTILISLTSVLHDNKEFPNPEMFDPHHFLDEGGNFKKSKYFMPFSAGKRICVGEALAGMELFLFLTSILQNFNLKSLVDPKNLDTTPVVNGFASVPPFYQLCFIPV
# CYP2C19 act: increases human CYP2C19 enzyme activity; 96,000 tested, under 10 active; P33261; AID 1025; activation factor at 5 µM; recombinant CYP2C19, luciferin-H EGE luminescence; stronger effect = higher value; 0 = fully inhibited enzyme, 1 = untreated enzyme;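 active = activation factor of at least 2 at 5 µM in the primary screen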;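 note: 0 = wells with 2.5 mM tranylcypromine and 1 = vehicle-only wells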
# sEH inh: blocks human soluble epoxide hydrolase activity | recombinant human sEH enzymatic activity assay | inhibition, % at 2 µM | 0.34% of 91,000 active | AID 707; in the data active = inhibition above about 80%
# CYP2C9 inh: blocks human cytochrome P450 2C9 | AID 777 | inhibition, % at 5 µM | CYP2C9 Supersomes, luciferin-H conversion, luminescence | 20% of 96,000 active;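 active = blocking of liver enzyme CYP2C9 beyond about 50% at 5 µM, limit read from the data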
# CYP2C19 inh: human CYP2C19 inhibition; P33261; CYP2C19 Supersomes, luciferin-H EGE luminescence, 30 min; inhibition, % at 5 µM; 21% of 96,000 active;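 active = CYP2C19 inhibition above a set limit at 5 µM in the primary screen, cut at about 50% in these data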;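 note: plate controls were negative control wells for no effect and 2.5 mM tranylcypromine positive control for full effect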
# sEH act: soluble epoxide hydrolase (human) activation. P34913. purified human sEH enzymatic activity, activator screen. activation, % at 2 µM. 0.04% of 91,000 active. AID 717; in the data active = activation above about 37%
# * marks the source's active call; other numbers are inactive results; x = no result shown.
SMILES,CYP2C9 act,CYP2C19 act,sEH inh,CYP2C9 inh,CYP2C19 inh,sEH act
CCOC(=O)C1CCCN(CCC(=O)Nc2ccc(C)cc2)C1 (centres undefined),x,x,-4,x,x,3
CC(CCc1ccccc1)NC(=O)CSc1nc(N)cc(N)n1 (centres undefined),0.8,0.4,2,22,56*,-3
CCN(CC)c1cccc(OCC(=O)N(C)CCC#N)c1,1.1,1.1,8,-7,-11,-7
CC1(C)Cc2c(C#N)c(N3CCN(C(=O)c4ccccc4Cl)CC3)nc(-c3ccco3)c2CS1,0.3,0.8,-17,70*,22,18
C=CCNS(=O)(=O)c1sccc1/C=N/O,1,0.4,3,2,60*,-4
C=CCn1c(SC/C=C/c2ccccc2)nnc1-c1sc(N)nc1C,0.6,0.6,-5,38,41,9
COc1ccc(-c2nn(-c3ccccc3)cc2C#N)cc1,0.9,1,-11,12,3,8
O=C(OCc1nnc(-c2ccccc2)o1)c1ccco1,0.9,0.8,-11,6,18,10
CC1(C)CC(=O)C2=C(C1)OC(N)=C(C#N)C2CCc1ccccc1 (centres undefined),x,x,-6,x,x,6
Cc1c(N(C(=O)c2cc(=O)[nH]c3ccccc23)C(C)C)c(=O)n(-c2ccccc2)n1C,1,0.9,2,-3,13,-1
c1ccc(CCNc2nc(-c3cccnc3)cs2)cc1,0.4,0.1,-1,59*,92*,0
O=C(O)CNC1=NCCCCC1,1.1,1.2,-2,-15,-16,0
Cc1ccc(NC2=Nc3ccccc3CS2)cc1,0.9,0.5,2,13,51*,-2
Cc1ccc(NC(=O)c2c(Cl)n(C)c3ccccc23)cc1,2.1*,0.7,8,-112,26,-10
Cc1nc(C(C)(C)O)n(-c2ccccc2)n1,1,0.9,5,4,10,-7
COC(=O)C1=C(C)OC(N)=C(C#N)C1C1CCCCC1 (centres undefined),0.5,0.2,25,54*,78*,-25
COc1ccc(NC(=O)CSC2CC(=O)N(c3ccc4c(c3)OCCO4)C2=O)cc1 (centres undefined),0.7,0.5,x,27,48,x
O=C(NCCOC(=O)C1COc2ccccc2O1)c1cccnc1 (centres undefined),0.9,1,-10,12,5,9
CCCc1cc(=O)oc2cc(C)c3c(C)coc3c12,0.7,0.5,11,30,53*,-11
COc1cc2c(cc1NC(=O)C(c1ccccc1)c1ccccc1)CCCC2,0,0.2,-5,96*,83*,6
CC(=O)Cc1nsc(NC(=O)c2cc(-c3cccc(C(F)(F)F)c3)oc2C)n1,0.8,1,10,21,-3,-13
COc1cccc(C(=O)Nc2ccc(Cl)c(C(F)(F)F)c2)c1,0.4,0.7,58,62*,35,-56
O=C(NCc1cccs1)c1ccccc1C(=O)NCc1cccs1,0.9,0.6,-7,7,35,11
O=C(N/N=C/c1ccc(Sc2nc3ccccc3s2)c([N+](=O)[O-])c1)c1ccccn1,1,1,3,2,-2,0
Cc1cc(S(=O)(=O)N2CCN(c3c(C)cccc3C)CC2)ccc1F,0,0,-9,98*,97*,11
SMILES,CYP2C9 act,CYP2C19 act,sEH inh,CYP2C9 inh,CYP2C19 inh,sEH act
Cc1ccc(O)c(NC(=O)c2cccc(NC(=O)c3ccco3)c2)c1,1,0.5,-2,2,53*,0
Cc1ccc(-c2noc(CCC(=O)NCCN3CCOCC3)n2)cc1,0.9,0.8,5,6,24,-2
Cc1ccc(S(=O)(=O)c2c(C)cc(C)nc2Cl)c(C)c1,1.8,0,6,-85,100*,-4
COc1ccc(NC(=O)CSc2nccc(C)n2)cc1,1,0.5,-2,-4,51*,3
CCn1c(=O)c(C(=O)NCCc2ccccc2)c(O)c2ccccc21,0.8,0.5,5,20,50*,-6
Cc1cccc(Oc2cc(N)cc([N+](=O)[O-])c2)c1,0.7,0.4,-19,34,60*,23
CCOC(=O)c1ccc(NCc2ccc3c(c2)OCO3)cc1,0.5,0.7,-4,50,32,4
CCn1c2ccccc2c2cc(NC(=O)CSc3nnc(-c4ccccc4OC)n3N)ccc21,0.4,0.1,-5,58*,94*,5
Cc1ccc(-c2nc(C(=O)NC3CCCCCC3)no2)cc1,x,x,-4,x,x,3
NNC(=O)COc1ncn(-c2ccccc2)n1,0.9,0.9,10,6,8,-8
CSc1cccc(NC(=O)c2ccc(Cl)nc2)c1,1,0.8,11,-3,17,-9
Cc1cccc(NC(=O)c2sc(NC(=O)c3ccco3)c(C#N)c2C)c1C,0.9,0.8,-3,13,21,3
CC1=C(C(=O)Nc2ccccc2)C(c2ccncc2)C(C#N)=C(SCC(=O)Nc2ccccc2)N1 (centres undefined),0.2,0.2,-12,80*,84*,14
Cc1ccc(NC(=O)CSc2nnc(CCNC(=O)OC(C)(C)C)o2)c(C)c1,0.6,0.9,-5,41,11,4
Cc1ccc2c(c1)CCCN2C(=O)c1c(C)noc1C,0.6,0.5,3,35,47,2
O=C(CS(=O)CC(=O)N(CC(=O)NC1CCCC1)c1ccc2c(c1)OCCO2)Nc1ccc(F)cc1 (centres undefined),1,0.9,5,3,11,-7
COc1ccc(CNC(=O)C(CCSC)NC(=O)c2ccco2)cc1 (centres undefined),0.5,0.4,-1,48,60*,3
CCc1nnc(NC(=O)CSc2nccn2-c2cccc(C)c2C)s1,0.5,0.7,8,53*,27,-9
COc1ccc(-n2c(SC(CN3CCCCC3)CN3CCCC3=O)nc3ccccc3c2=O)cc1 (centres undefined),0.3,0.4,10,65*,61*,-10
COc1cccc(-n2nc(C(=O)O)c3ccccc3c2=O)c1,0.8,0.5,x,20,50*,x
CCc1nc(SCC(=O)N2c3ccccc3CC2C)c2c(C)c(C)sc2n1 (centres undefined),0,0.4,5,99*,64*,-2
COc1ccccc1CNc1cc(CSc2ccc(Cl)cc2)nc(C)n1,0.1,0.1,-13,94*,91*,12
CC(=O)NCCOc1cccc2ccccc12,1.8,0.4,-1,-84,56*,4
CCCCn1c(=O)[nH]c(=O)c2c1nc(COC(=O)c1c(C)noc1C)n2CCC,0,0.3,8,97*,68*,-8
